This note sets out measurements from PubChem BioAssay (NCATS).

Where “and” joins values, the source holds several entries; their conditions need not be identical. Equal entries are not always repeated. Inconclusive results are not listed. Values without a mark were called inactive. Calls of active or inactive are those of the source. The call rests on the fitted dose curve; in most records, active means well fitted cell-killing curve with a large enough effect; inconclusive means small, poorly fitted or top-dose-only effect; inactive means no such curve, though single readings can be large or run the other way.
On the % scale 0 is the no-effect control and ±100 the full control effect; potency means the concentration at half of the fitted maximal effect.

This experiment is described as follows: qHTS of pediatric cancer cell lines to identify multiple opportunities for drug repurposing: Primary screen for MG 63 (6-TG R) cells (AID 1347105). Further: nearly all actives have a fitted effect of over 50% in size. Conditions: MG 63 (6-TG R) viability, CellTiter-Glo, 48 h; series mostly up to 46 µM; activity change, negative = cytotoxic: at the top concentration. The source says:
Drug repurposing or repositioning has been offered as a strategy for drug development in oncology programs. This approach has special potential for childhood cancers and other rare or orphan diseases, where the expected return on new drug development has been a disincentive to pharmaceuticals. […] In this project we exploit the poly-pharmacology of drugs to discover new indications via phenotypic screening of a panel of 19 well-characterized cell lines derived from solid tumors seen in children and adolescents. The goal is to identify approved drugs with previously unrecognized anticancer properties that has the potential to reveal new mechanisms and biological processes involved in carcinogenesis or drug resistance. We employed a titration-based paradigm (quantitative high-throughput screening or qHTS), where all compounds were tested at multiple concentrations for their effect on cell viability. Concentration-response curves (CRCs) were derived directly from the primary screen, and both potency and efficacy values were used to identify compounds with robust bioactivity profiles. We screened the NIH Chemical Genomics Center (NCGC) Pharmaceutical Collection (NPC) and Mechanism Interrogation Plate (MIPE) small molecule collections of approved and investigational compounds against these cell lines; and measured metabolically active cells after 48 hours of compound treatment as a proxy for cell viability. […] Assay Submitter: Nathalia J. Martinez, National Center for Advancing Translational Sciences, National Institutes of Health, Rockville, MD, USA; email: natalia.martinez@nih.gov Shen, M et al. Quantitative high-throughput phenotypic screening of pediatric cancer cell lines identifies multiple opportunities for drug repurposing. Oncotarget 2017 Dec 19;9(4):4758-4772. PMID 29435139.
The cells were obtained from University of North Carolina (UNC), Pediatric Preclinical Testing Program (PPT), and Coriell Institute (CI). qHTS cell viability assay: Cells were assayed in growth media at a density of 500-1,000 cells/well. Five microliters of cells were dispensed into 1,536-well, white, solid-bottom, TC-treated plates (Greiner Bio One) using a multidrop dispenser and incubated at 37 degrees C, 5% CO2, under a humidified atmosphere for 5 hours. Twenty-three nanoliters of compounds and controls (neutral control DMSO or positive control bortezomib at final concentration of 2.3 µM) were subsequently transferred by Kalypsys pintool. For primary screens, the MIPE collection was tested at 11-point dilutions (final concentrations range from 0.78 nM to 46 µM) and the NPC collection at 8-point dilutions (final concentrations range from 0.59 nM to 46 µM). Compounds tested in follow-up screens were assayed at 11-point dilutions. Cells were incubated for 48 hours, followed by addition of 3 µL of CellTiter-Glo (Promega). After a 15 min incubation at room temperature, samples were analyzed for luminescence intensity using a ViewLux High-throughput CCD imager equipped with clear filters.
On the technique in general: Quantitative high-throughput screening tests each substance at several concentrations.
`NCC(O)c1ccc(O)cc1` (stereo not given): the “activity change, negative = cytotoxic” value is -21.5%.
Regarding `C[C@]12CCC(=O)C(O)=C1CC[C@@H]1[C@@H]2CC[C@]2(C)C(=O)CC[C@@H]12`, the “activity change, negative = cytotoxic” value was -25%.
In the case of `Fc1ccc(C(OCCN2CCN(CCCc3ccccc3)CC2)c2ccc(F)cc2)cc1`, the Potency is 21.1 µM (active).
Regarding `Nc1ccncc1`, the “activity change, negative = cytotoxic” value is -11.7%.
As for `N[C@@H](Cc1ccc(Oc2cc(I)c(O)c(I)c2)c(I)c1)C(=O)O`, the “activity change, negative = cytotoxic” value was 1.67%.
For the compound `CCC(C(N)=O)N1CCCC1=O` (stereo not given), the “activity change, negative = cytotoxic” value was 0.167%.
Regarding `CC[N+](CC)(CC)CC`, the “activity change, negative = cytotoxic” value is -10.6%.
Consider `O=[N+]([O-])c1cc([As](=O)(O)O)ccc1O`, for which the “activity change, negative = cytotoxic” value is 33.7%.
On to `OCCOc1ccccc1`, for which the “activity change, negative = cytotoxic” value is 3.34%.
On to `CC(CCc1ccccc1)NC(C)C(O)c1ccc(O)cc1` (stereo not given), for which the “activity change, negative = cytotoxic” value was -14.5%.
Regarding `O=P1(NCCCl)OCCCN1CCCl` (stereo not given), the “activity change, negative = cytotoxic” value was -1.43%.
Take `O=c1oc2ccccc2c(O)c1C(CC(O)c1ccc(-c2ccc(Br)cc2)cc1)c1ccccc1` (stereo not given): the “activity change, negative = cytotoxic” value is 0.0801%.
In the case of `Cc1ccc(S(=O)(=O)N[C@@H](CCCCN)C(=O)CCl)cc1`, the “activity change, negative = cytotoxic” value was 14%.
For `N#CC(C#N)=Cc1ccc(O)c(O)c1`, the “activity change, negative = cytotoxic” value was -12.3%.
For `O=C(O)C(=O)c1cn(Cc2ccccc2)c2ccc(-c3ccc(OC(F)(F)F)cc3)cc12`, the “activity change, negative = cytotoxic” value was -48%.
Consider `CC1=C2C[C@@H]3[C@@H](CC=C4C[C@@H](O)CC[C@@]43C)[C@@H]2CC[C@]12O[C@H]1C[C@H](C)CN[C@H]1[C@H]2C`, for which the “activity change, negative = cytotoxic” value was -5.7%.
On to `Oc1ccccc1-c1ccccc1`, for which the “activity change, negative = cytotoxic” value is -14.4%.
With `C[C@@H]1O[C@@H](O[C@H]2C[C@@H](O)[C@]3(CO)[C@H]4[C@H](O)C[C@]5(C)[C@@H](C6=CC(=O)OC6)CC[C@]5(O)[C@@H]4CC[C@]3(O)C2)[C@H](O)[C@H](O)[C@H]1O`, the Potency is 14.8 nM (active) and 33.5 nM (active).
In the case of `CC[N+]1(C)CCCC(OC(=O)C(O)(c2ccccc2)c2ccccc2)C1` (stereo not given), the “activity change, negative = cytotoxic” value was -14.5%.
The same measure, in the same setting: then `C=CCN1CC[C@]23c4c5ccc(O)c4O[C@H]2C(=O)CC[C@@]3(O)[C@H]1C5`, with 3.28%.
Regarding `Oc1cc(Cl)ccc1Oc1ccc(Cl)cc1Cl`, the Potency is 24.8 µM (active).
Same read-out and setting: the entry for `CNCC(O)c1ccc(O)cc1` (stereo not given) is “inactive”.
Take `O=C(O)c1ccc2[nH]cc(CCCCN3CC=C(c4ccccc4)CC3)c2c1`: the “activity change, negative = cytotoxic” value is -13.9%.
On the same count and under the same terms, then `CCN(CC)C(=O)N[C@@H]1C=C2c3cccc4[nH]cc(c34)C[C@@H]2N(C)C1`, with -6.85%; and `CC(C)(C)NCC(O)c1cc(Cl)c(N)c(Cl)c1` (stereo not given), with 7.43%.
In the case of `NCC1(CC(=O)O)CCCCC1`, the Potency entry is “inactive”.
With `CN1C[C@H](CNC(=O)OCc2ccccc2)C[C@@H]2c3cccc4c3c(cn4C)C[C@H]21`, the “activity change, negative = cytotoxic” value is -25.3%.
Take `COC[C@H]1OC(=O)c2coc3c2[C@@]1(C)C1=C(C3=O)C2CCC(=O)[C@@]2(C)C[C@H]1OC(C)=O` (stereo not given in full): the Potency is 9.35 µM (active).
Regarding `CCCN1CCC[C@@H]2Cc3[nH]ncc3C[C@H]21`, the “activity change, negative = cytotoxic” value is -20.1%.
Regarding `CNC(=O)c1ccc(N2C(=S)N(c3ccc(C#N)c(C(F)(F)F)c3)C(=O)C23CCC3)cc1F`, the Potency was 11.8 µM (active).
With `CO[C@]12CC[C@@]3(C[C@@H]1[C@](C)(O)C(C)(C)C)[C@@H]1Cc4ccc(O)c5c4[C@@]3(CCN1CC1CC1)[C@H]2O5`, the Potency is 30.3 µM (active).
On the same count and under the same terms, then `Cn1c(CCCC(=O)O)nc2cc(N(CCCl)CCCl)ccc21`, with “inactive”; and `CC(C)CC(N(C)C)C1(c2ccc(Cl)cc2)CCC1` (stereo not given), with “inactive”.
For `NCCc1cc(O)c(O)cc1O`, the “activity change, negative = cytotoxic” value was -2.11%.
Regarding `C[C@H]1O[C@@H](O[C@H]2[C@@H](O)C[C@H](O[C@H]3[C@@H](O)C[C@H](O[C@H]4CC[C@@]5(C)[C@H](CC[C@@H]6[C@@H]5CC[C@]5(C)[C@@H](C7=CC(=O)OC7)CC[C@]65O)C4)O[C@@H]3C)O[C@@H]2C)C[C@H](O)[C@@H]1O`, the Potency is 0.0053 µM (active).
For `FC(F)(F)c1cccc(C2=CCN(CCc3ccc4ccccc4c3)CC2)c1`, the “activity change, negative = cytotoxic” value is -10.1%.
Take `CCCN1CCC[C@@H]2Cc3nc(N)ncc3C[C@H]21`: the “activity change, negative = cytotoxic” value was -19.5%.
As for `O=C1NCN(c2ccccc2)C12CCN(CC1COc3ccccc3O1)CC2` (stereo not given), the “activity change, negative = cytotoxic” value is -18.4%.
The same measure, in the same setting: the figure for `COC1(CS(=O)c2ccccc2)CCN(CCc2c[nH]c3ccc(F)cc23)CC1` (stereo not given) is -26.6%; for `C=C1C[C@@H]2[C@H](CC[C@]3(C)C(=O)CC[C@@H]23)[C@@]2(C)C=CC(=O)C=C12` it is 16.2%.
